Test results reported in PubChem BioAssay (NCI).
About 79,000 compounds went through this panel and 15% of them were active in at least one assay; those are over-represented in the sample as a whole. A number with no mark means an inactive call. Activity calls are given as the source filed them. Cut-off read from the data, not from the text of the source: active = growth inhibition above about 70%; inactive = the rest.

What was measured:
[1] = NCI Yeast Anticancer Drug Screen. Data for the rad52 strain (AID 147);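 note: 0% = growth of vehicle-treated control cultures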; conditions: S. cerevisiae rad52 mutant growth inhibition, active compounds read high
Summary of the method: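 Inhibition of yeast growth, referenced to vehicle controls, was the measured output for a strain with defective DNA damage repair.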

[2] = NCI Yeast Anticancer Drug Screen. Data for the wt1 strain (AID 149);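 note: 0% = growth of vehicle-treated wt1 cultures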; conditions: S. cerevisiae wt1 strain (SPY 50644) growth inhibition, active compounds read high
Summary of the method: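 Growth inhibition read against vehicle controls after compound exposure of the wt1 yeast strain.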

[3] = NCI Yeast Anticancer Drug Screen. Data for the rad50EPP+ strain (AID 151);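 note: 0% = growth of vehicle-treated control cultures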; conditions: S. cerevisiae rad50 mutant strain, active compounds read high
Summary of the method: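 Genetically defined yeast (rad50EPP+, DNA damage repair alteration) is grown with compound, and inhibition of growth is expressed relative to vehicle-treated controls.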

[4] = NCI Yeast Anticancer Drug Screen. Data for the mgt1 strain (AID 153); conditions: S. cerevisiae mgt1 mutant growth inhibition, active compounds read high
Summary of the method: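 In the mgt1 strain, test compounds were added and growth inhibition was determined relative to vehicle-treated controls.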

[5] = NCI Yeast Anticancer Drug Screen. Data for the rad50 strain (AID 155);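 note: 0% = growth of vehicle-only cultures of the same strain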; conditions: S. cerevisiae rad50 strain growth inhibition, active compounds read high
Summary of the method: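 Readout: growth inhibition relative to vehicle-treated cultures. Compound exposure was carried out in a genetically defined yeast strain deficient in DNA damage repair.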

[6] = NCI Yeast Anticancer Drug Screen. Data for the mec2-1 strain (AID 157); conditions: S. cerevisiae mec2-1 strain, active compounds read high
Summary of the method: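 Each compound was tested on mec2-1 yeast, a strain altered in DNA damage repair or cell cycle control. Growth inhibition is reported relative to vehicle.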

[7] = NCI Yeast Anticancer Drug Screen. Data for the rad14 strain (AID 159);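 note: 0% = growth of vehicle-treated control cultures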; conditions: S. cerevisiae rad14 strain growth inhibition, active compounds read high
Summary of the method: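 Growth inhibition vs vehicle controls; genetically altered yeast strain (DNA damage repair defect) treated with test compounds.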

[8] = NCI Yeast Anticancer Drug Screen. Data for the sgs1 mgt1 strain (AID 161);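 note: 0% = growth of cultures given vehicle only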; conditions: S. cerevisiae sgs1 mgt1 strain, active compounds read high
Summary of the method: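 Genetically altered yeast, compound exposure, growth inhibition relative to vehicle.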

[9] = NCI Yeast Anticancer Drug Screen. Data for the CLN2oe strain (AID 163);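 note: 0% = growth of vehicle-only control cultures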; conditions: S. cerevisiae CLN2oe strain, active compounds read high
Summary of the method: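 First, the altered yeast strain was treated with each compound; second, its growth was measured; finally, inhibition was derived by comparison with vehicle controls.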

[10] = NCI Yeast Anticancer Drug Screen. Data for the cln2 rad14 strain (AID 165);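 note: 0% = growth equal to vehicle treated cultures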; conditions: S. cerevisiae cln2 rad14 strain, active compounds read high
Summary of the method: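 Test compounds were added to cln2 rad14 yeast cultures; inhibition of growth was then determined by comparison with vehicle treatment.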

[11] = NCI Yeast Anticancer Drug Screen. Data for the bub3 strain (AID 167); conditions: S. cerevisiae bub3 mutant strain, active compounds read high
Summary of the method: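 Readout: yeast growth inhibition, expressed relative to vehicle-only wells. The test organism is a mutant strain from a panel with lesions in DNA repair or checkpoint genes.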

[12] = NCI Yeast Anticancer Drug Screen. Data for the mlh1 strain (AID 171);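 note: 0% = growth of vehicle-treated control cultures of the same strain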; conditions: S. cerevisiae mlh1 strain growth inhibition, active compounds read high
Summary of the method: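 Inhibition values reflect reduced yeast growth in the presence of compound, referenced to vehicle controls, using a strain chosen for its alteration in DNA repair or cell cycle control.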

[13] = NCI Yeast Anticancer Drug Screen. Data for the sgs1 strain (AID 173);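 note: 0% = growth of vehicle-only control cultures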; conditions: S. cerevisiae sgs1 mutant, active compounds read high
Summary of the method: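 Vehicle-treated cultures served as reference for growth inhibition of a yeast strain altered in DNA damage repair or cell cycle control after compound exposure.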

[14] = NCI Yeast Anticancer Drug Screen. Data for the mlh1 rad18 strain (AID 175); conditions: S. cerevisiae mlh1 rad18 strain growth inhibition, active compounds read high
Summary of the method: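 Inhibition values reflect reduced growth of mutant yeast versus vehicle-treated controls following compound exposure; the mutations affect DNA damage repair.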

[15] = NCI Yeast Anticancer Drug Screen. Data for the rad18 strain (AID 177); conditions: S. cerevisiae rad18 mutant growth inhibition, active compounds read high
Summary of the method: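 Steps: expose repair-mutant yeast to compound; measure growth; express as inhibition relative to vehicle control.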

[16] = at 5.0 µM (retest, dose inferred, filed as 0.5)
[17] = at 50.0 µM (retest, dose inferred, filed as 5.0)

Cn1c2nc3ccccc3c-2nc2ccccc21
growth inhibition ([1]; at 1.2 µM): 25% | growth inhibition ([1]; at 3.7 µM): 88% (active) | growth inhibition ([1]; at 11.0 µM): 97% (active) | growth inhibition ([1]; at 33.0 µM): 98% (active) | growth inhibition ([1]; at 100.0 µM): 98% (active) | growth inhibition ([2]; at 1.2 µM): 6% | growth inhibition ([2]; at 3.7 µM): 29% | growth inhibition ([2]; at 11.0 µM): 79% (active) | growth inhibition ([2]; at 33.0 µM): 96% (active) | growth inhibition ([2]; at 100.0 µM): 97% (active) | growth inhibition ([3]; at 1.2 µM): 52% | growth inhibition ([3]; at 3.7 µM): 93% (active) | growth inhibition ([3]; at 11.0 µM): 98% (active) | growth inhibition ([3]; at 33.0 µM): 98% (active) | growth inhibition ([3]; at 100.0 µM): 98% (active) | growth inhibition ([4]; at 1.2 µM): 4% | growth inhibition ([4]; at 3.7 µM): 29% | growth inhibition ([4]; at 11.0 µM): 80% (active) | growth inhibition ([4]; at 33.0 µM): 97% (active) | growth inhibition ([4]; at 100.0 µM): 97% (active) | growth inhibition ([5]; at 1.2 µM): 27% | growth inhibition ([5]; at 3.7 µM): 81% (active) | growth inhibition [5, 16]: 75% (active) | growth inhibition ([5]; at 11.0 µM): 95% (active) | growth inhibition ([5]; at 33.0 µM): 97% (active) | growth inhibition [5, 17]: 97% (active) | growth inhibition ([5]; at 50.0 µM): 98.6% (active) | growth inhibition ([5]; at 100.0 µM): 96% (active) | growth inhibition ([6]; at 1.2 µM): 10% | growth inhibition ([6]; at 3.7 µM): 41% | growth inhibition [6, 16]: 33% | growth inhibition ([6]; at 11.0 µM): 87% (active) | growth inhibition ([6]; at 33.0 µM): 97% (active) | growth inhibition [6, 17]: 98% (active) | growth inhibition ([6]; at 50.0 µM): 96% (active) | growth inhibition ([6]; at 100.0 µM): 98% (active) | growth inhibition ([7]; at 1.2 µM): 8% | growth inhibition ([7]; at 3.7 µM): 31% | growth inhibition ([7]; at 11.0 µM): 82% (active) | growth inhibition ([7]; at 33.0 µM): 97% (active) | growth inhibition ([7]; at 100.0 µM): 98% (active) | growth inhibition [8, 16]: 39% | growth inhibition [8, 17]: 95% (active) | growth inhibition ([8]; at 50.0 µM): 97.9% (active) | growth inhibition ([9]; at 1.2 µM): 19% | growth inhibition ([9]; at 3.7 µM): 46% | growth inhibition ([9]; at 11.0 µM): 91% (active) | growth inhibition ([9]; at 33.0 µM): 97% (active) | growth inhibition ([9]; at 100.0 µM): 97% (active) | growth inhibition [10, 16]: 32% | growth inhibition [10, 17]: 96% (active) | growth inhibition ([10]; at 50.0 µM): 96.2% (active) | growth inhibition ([11]; at 1.2 µM): -5% | growth inhibition ([11]; at 3.7 µM): 22% | growth inhibition [11, 16]: 16% | growth inhibition ([11]; at 11.0 µM): 88% (active) | growth inhibition ([11]; at 33.0 µM): 96% (active) | growth inhibition [11, 17]: 97% (active) | growth inhibition ([11]; at 50.0 µM): 98.2% (active) | growth inhibition ([11]; at 100.0 µM): 94% (active) | growth inhibition ([12]; at 1.2 µM): 9% | growth inhibition ([12]; at 3.7 µM): 46% | growth inhibition ([12]; at 11.0 µM): 91% (active) | growth inhibition ([12]; at 33.0 µM): 97% (active) | growth inhibition ([12]; at 100.0 µM): 97% (active) | growth inhibition ([13]; at 1.2 µM): 8% | growth inhibition ([13]; at 3.7 µM): 42% | growth inhibition ([13]; at 11.0 µM): 88% (active) | growth inhibition ([13]; at 33.0 µM): 97% (active) | growth inhibition ([13]; at 100.0 µM): 97% (active) | growth inhibition [14, 16]: 45% | growth inhibition [14, 17]: 98% (active) | growth inhibition ([14]; at 50.0 µM): 98.1% (active) | growth inhibition ([15]; at 1.2 µM): 8% | growth inhibition ([15]; at 3.7 µM): 42% | growth inhibition ([15]; at 11.0 µM): 90% (active) | growth inhibition ([15]; at 33.0 µM): 97% (active) | growth inhibition ([15]; at 100.0 µM): 93% (active)

CCC(C)(c1ccc(O)c(C)c1)c1ccc(O)c(C)c1
growth inhibition ([1]; at 1.2 µM): -36% | growth inhibition ([1]; at 3.7 µM): -19% | growth inhibition ([1]; at 11.0 µM): 42% | growth inhibition ([1]; at 33.0 µM): 98% (active) | growth inhibition ([1]; at 100.0 µM): 98% (active) | growth inhibition ([2]; at 1.2 µM): -17% | growth inhibition ([2]; at 3.7 µM): -23% | growth inhibition ([2]; at 11.0 µM): 29% | growth inhibition ([2]; at 33.0 µM): 98% (active) | growth inhibition ([2]; at 100.0 µM): 99% (active) | growth inhibition ([3]; at 1.2 µM): -31% | growth inhibition ([3]; at 3.7 µM): -38% | growth inhibition ([3]; at 11.0 µM): -43% | growth inhibition ([3]; at 33.0 µM): -41% | growth inhibition ([3]; at 100.0 µM): 12% | growth inhibition ([4]; at 1.2 µM): -49% | growth inhibition ([4]; at 3.7 µM): -39% | growth inhibition ([4]; at 11.0 µM): 14% | growth inhibition ([4]; at 33.0 µM): 97% (active) | growth inhibition ([4]; at 100.0 µM): 99% (active) | growth inhibition ([5]; at 1.2 µM): -30% | growth inhibition ([5]; at 3.7 µM): -28% | growth inhibition [5, 16]: 40% | growth inhibition ([5]; at 11.0 µM): 52% | growth inhibition ([5]; at 33.0 µM): 97% (active) | growth inhibition [5, 17]: 87% (active) | growth inhibition ([5]; at 50.0 µM): 92% (active) | growth inhibition ([5]; at 100.0 µM): 97% (active) | growth inhibition ([6]; at 1.2 µM): -66% | growth inhibition ([6]; at 3.7 µM): -45% | growth inhibition [6, 16]: 42% | growth inhibition ([6]; at 11.0 µM): 43% | growth inhibition ([6]; at 33.0 µM): 98% (active) | growth inhibition [6, 17]: 90% (active) | growth inhibition ([6]; at 50.0 µM): 93.3% (active) | growth inhibition ([6]; at 100.0 µM): 98% (active) | growth inhibition ([7]; at 1.2 µM): -38% | growth inhibition ([7]; at 3.7 µM): -43% | growth inhibition ([7]; at 11.0 µM): 15% | growth inhibition ([7]; at 33.0 µM): 98% (active) | growth inhibition ([7]; at 100.0 µM): 98% (active) | growth inhibition [8, 16]: -3% | growth inhibition [8, 17]: 98% (active) | growth inhibition ([8]; at 50.0 µM): 93.8% (active) | growth inhibition ([9]; at 1.2 µM): -36% | growth inhibition ([9]; at 3.7 µM): -28% | growth inhibition ([9]; at 11.0 µM): 45% | growth inhibition ([9]; at 33.0 µM): 97% (active) | growth inhibition ([9]; at 100.0 µM): 98% (active) | growth inhibition [10, 16]: 81% (active) | growth inhibition [10, 17]: 100% (active) | growth inhibition ([10]; at 50.0 µM): 92.7% (active) | growth inhibition ([11]; at 1.2 µM): -27% | growth inhibition ([11]; at 3.7 µM): -13% | growth inhibition [11, 16]: 13% | growth inhibition ([11]; at 11.0 µM): 47% | growth inhibition ([11]; at 33.0 µM): 97% (active) | growth inhibition [11, 17]: 99% (active) | growth inhibition ([11]; at 50.0 µM): 92.2% (active) | growth inhibition ([11]; at 100.0 µM): 98% (active) | growth inhibition ([12]; at 1.2 µM): -45% | growth inhibition ([12]; at 3.7 µM): -43% | growth inhibition ([12]; at 11.0 µM): 42% | growth inhibition ([12]; at 33.0 µM): 91% (active) | growth inhibition ([12]; at 100.0 µM): 98% (active) | growth inhibition ([13]; at 1.2 µM): -32% | growth inhibition ([13]; at 3.7 µM): -25% | growth inhibition ([13]; at 11.0 µM): 39% | growth inhibition ([13]; at 33.0 µM): 97% (active) | growth inhibition ([13]; at 100.0 µM): 98% (active) | growth inhibition [14, 16]: 30% | growth inhibition [14, 17]: 91% (active) | growth inhibition ([14]; at 50.0 µM): 92.2% (active) | growth inhibition ([15]; at 1.2 µM): -55% | growth inhibition ([15]; at 3.7 µM): -38% | growth inhibition ([15]; at 11.0 µM): 30% | growth inhibition ([15]; at 33.0 µM): 97% (active) | growth inhibition ([15]; at 100.0 µM): 98% (active)
